The text below walks through data of ChEMBL document CHEMBL3988442, “University of Dundee, Small-Polar-MMV Screening Library” (2021).

For some of these results: Measured potencies and affinities stand elsewhere.

Holding throughout (design): scale not given: direction of the effect not stated beside the values
The target of test [1] is Protein translocase subunit SecA (Escherichia coli (strain K12)) (UniProt P10408). As to the kind of experiment: Assay to Identify E. coli SecA ATPase Inhibitors. Type of test: functional. The conditions noted are these: 30 µM.
Test [2] addresses T1, Ubiquitin-activating enzyme e1, putative (Leishmania donovani (strain BPK282A1)) (UniProt E9BSI1).
T1 sequence (whole entry): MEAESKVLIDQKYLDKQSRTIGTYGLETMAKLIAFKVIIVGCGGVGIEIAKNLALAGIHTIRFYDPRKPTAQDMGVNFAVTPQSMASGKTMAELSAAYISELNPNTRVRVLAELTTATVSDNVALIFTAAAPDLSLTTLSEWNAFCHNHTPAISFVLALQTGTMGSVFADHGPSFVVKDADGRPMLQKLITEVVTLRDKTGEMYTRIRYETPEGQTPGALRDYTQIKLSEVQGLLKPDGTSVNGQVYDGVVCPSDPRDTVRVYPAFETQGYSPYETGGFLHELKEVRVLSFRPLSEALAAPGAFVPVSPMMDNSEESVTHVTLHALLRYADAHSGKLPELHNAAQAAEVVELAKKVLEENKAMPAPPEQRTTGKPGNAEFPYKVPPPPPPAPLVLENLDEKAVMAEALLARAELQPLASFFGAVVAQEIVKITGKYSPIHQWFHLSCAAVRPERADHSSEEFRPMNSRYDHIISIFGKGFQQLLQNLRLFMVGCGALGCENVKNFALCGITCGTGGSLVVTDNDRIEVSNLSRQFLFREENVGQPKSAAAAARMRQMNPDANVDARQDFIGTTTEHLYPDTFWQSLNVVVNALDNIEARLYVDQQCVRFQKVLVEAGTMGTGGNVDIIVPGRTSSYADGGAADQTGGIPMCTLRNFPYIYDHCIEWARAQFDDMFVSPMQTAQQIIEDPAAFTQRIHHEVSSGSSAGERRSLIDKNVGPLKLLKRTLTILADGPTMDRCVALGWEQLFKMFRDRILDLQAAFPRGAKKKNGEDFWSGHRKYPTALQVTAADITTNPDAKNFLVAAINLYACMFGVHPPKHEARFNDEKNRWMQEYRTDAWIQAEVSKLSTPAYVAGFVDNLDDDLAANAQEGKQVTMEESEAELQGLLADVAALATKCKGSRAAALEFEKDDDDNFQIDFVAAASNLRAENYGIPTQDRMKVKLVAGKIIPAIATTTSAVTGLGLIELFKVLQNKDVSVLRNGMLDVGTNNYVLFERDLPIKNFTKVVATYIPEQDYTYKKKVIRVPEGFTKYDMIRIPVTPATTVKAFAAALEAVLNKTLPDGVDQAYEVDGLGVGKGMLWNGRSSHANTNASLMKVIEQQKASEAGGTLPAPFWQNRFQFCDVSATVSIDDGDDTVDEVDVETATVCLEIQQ
As to the kind of experiment: Leishmania donovani Ubiquitin Activating Enzyme (LdE1). The test is classed as functional. The conditions noted are these: 30 µM.

Test [3] concerns the target AMP-activated protein kinase, AMPK (Homo sapiens) (UniProt P54646+O43741+P54619+Q9UGJ0+Q9Y478+Q13131+Q9UGI9). Kind of test: AMP-dependent Kinase enzyme assay. An in vitro enzyme assay that detects ADP turnover that is directly proportional to AMPK activity. This uses naive AMPK that is activated during the assay with MK-8722. The test is classed as functional. Particulars: 30 µM.

Test [4] deals with Sialic acid-binding Ig-like lectin 9 (Homo sapiens) (UniProt Q9Y336). As to the kind of experiment: Hs-Siglec9 ALPHAscreen SOP 20170721. Particulars: 10 µM. Background: Bead proximity is the source of the signal in Alpha formats.
Test [5] concerns Trypanosoma cruzi. Kind of test: Trypanosoma cruzi phosphomannomutase and mannose-1-phosphate guanylyltransferase assay. The test is classed as functional. The conditions noted are these: 10 µM.
Test [6] concerns the target T2, Arginase-2, mitochondrial (Homo sapiens) (UniProt P78540).
T2 sequence (whole entry): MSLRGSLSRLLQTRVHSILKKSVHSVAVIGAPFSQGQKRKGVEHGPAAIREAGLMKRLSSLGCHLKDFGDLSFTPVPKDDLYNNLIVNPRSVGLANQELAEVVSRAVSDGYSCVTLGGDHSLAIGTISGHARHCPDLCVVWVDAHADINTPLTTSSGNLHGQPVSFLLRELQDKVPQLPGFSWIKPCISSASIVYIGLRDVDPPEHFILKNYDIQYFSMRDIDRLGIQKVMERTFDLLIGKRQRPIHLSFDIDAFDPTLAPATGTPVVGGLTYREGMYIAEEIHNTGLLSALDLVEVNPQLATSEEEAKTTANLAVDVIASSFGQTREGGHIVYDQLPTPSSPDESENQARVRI
Kind of test: in vitro enzyme assay to detect the production of urea directly proportional to the activity of Arginase II. Note: in the data most compounds retested in dose-response had high values. The test is classed as functional. Particulars: 33.3 µM.

For test [7], the target named is T3, Proteasome subunit beta (Trypanosoma cruzi) (UniProt O96673).
T3 sequence (whole entry): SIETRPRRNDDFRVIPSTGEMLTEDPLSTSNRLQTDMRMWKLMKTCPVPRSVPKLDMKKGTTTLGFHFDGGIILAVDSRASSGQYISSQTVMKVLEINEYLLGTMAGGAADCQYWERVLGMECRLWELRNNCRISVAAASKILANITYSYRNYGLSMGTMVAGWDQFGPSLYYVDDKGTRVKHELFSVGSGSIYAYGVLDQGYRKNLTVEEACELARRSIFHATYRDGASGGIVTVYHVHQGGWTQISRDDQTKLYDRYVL
As to the kind of experiment: Trypanosoma cruzi proteasome chymotrypsin-like activity (TcProtChymo) assay. Note: in the data most compounds retested in dose-response had high values. Particulars: 9.37 µM. Type of test: functional.

For test [8], the species on record is Homo sapiens. As to the kind of experiment: To identify inhibition of the IFN signalling (Jak-Stat) pathway via expression of an eGFP reporter gene under the control of an IFN-stimulated response element (ISRE) containing MxA promoter. The conditions noted are these: 30 µM. Type of test: functional. (In general: In a reporter assay the amount or activity of a reporter protein is the signal.)

In test [9] the target is T4, Tyrosyl-tRNA synthetase, putative (Trypanosoma cruzi (strain CL Brener)) (UniProt Q4DSP6).
T4 sequence (whole entry): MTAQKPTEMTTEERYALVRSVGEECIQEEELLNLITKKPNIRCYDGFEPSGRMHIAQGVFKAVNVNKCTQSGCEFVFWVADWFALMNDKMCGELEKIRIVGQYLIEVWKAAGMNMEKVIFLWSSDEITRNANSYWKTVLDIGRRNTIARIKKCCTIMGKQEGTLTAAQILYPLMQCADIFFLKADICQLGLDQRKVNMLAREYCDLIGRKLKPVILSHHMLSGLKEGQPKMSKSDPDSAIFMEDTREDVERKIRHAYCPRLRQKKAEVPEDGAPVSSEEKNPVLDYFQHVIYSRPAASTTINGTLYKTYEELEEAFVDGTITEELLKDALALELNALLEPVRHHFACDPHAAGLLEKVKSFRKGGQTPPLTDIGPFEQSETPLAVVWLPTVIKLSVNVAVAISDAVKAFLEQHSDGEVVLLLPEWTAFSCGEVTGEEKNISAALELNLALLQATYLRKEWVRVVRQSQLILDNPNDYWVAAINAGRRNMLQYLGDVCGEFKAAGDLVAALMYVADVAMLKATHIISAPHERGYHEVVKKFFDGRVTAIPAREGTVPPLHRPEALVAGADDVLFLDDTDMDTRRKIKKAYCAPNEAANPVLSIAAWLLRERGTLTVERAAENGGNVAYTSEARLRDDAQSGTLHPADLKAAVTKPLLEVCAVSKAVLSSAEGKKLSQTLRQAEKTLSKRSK
As to the kind of experiment: Trypanosoma cruzi tyrosyl tRNA synthetase (TcYRS) _High Tyrosine SOP. Note: in the data most compounds retested in dose-response had high values. Type of test: functional. Particulars: 30 µM.

For test [10], the target named is T4, Tyrosyl-tRNA synthetase, putative (Trypanosoma cruzi (strain CL Brener)). As to the kind of experiment: Trypanosoma cruzi tyrosyl tRNA synthetase (TcYRS) SOP. The test is classed as functional. The conditions noted are these: 30 µM.
Test [11] addresses Chromo domain-containing protein 1 (Saccharomyces cerevisiae (strain ATCC 204508 / S288c) (Baker's yeast)) (UniProt P32657). Kind of test: ScCHD-1 Enzyme Inhibition Assay. Note: in the data most compounds retested in dose-response had high values. The test is classed as functional. Particulars: 30 µM.

Protein translocase subunit SecA (Escherichia coli (strain K12)), sequence (P10408 whole entry): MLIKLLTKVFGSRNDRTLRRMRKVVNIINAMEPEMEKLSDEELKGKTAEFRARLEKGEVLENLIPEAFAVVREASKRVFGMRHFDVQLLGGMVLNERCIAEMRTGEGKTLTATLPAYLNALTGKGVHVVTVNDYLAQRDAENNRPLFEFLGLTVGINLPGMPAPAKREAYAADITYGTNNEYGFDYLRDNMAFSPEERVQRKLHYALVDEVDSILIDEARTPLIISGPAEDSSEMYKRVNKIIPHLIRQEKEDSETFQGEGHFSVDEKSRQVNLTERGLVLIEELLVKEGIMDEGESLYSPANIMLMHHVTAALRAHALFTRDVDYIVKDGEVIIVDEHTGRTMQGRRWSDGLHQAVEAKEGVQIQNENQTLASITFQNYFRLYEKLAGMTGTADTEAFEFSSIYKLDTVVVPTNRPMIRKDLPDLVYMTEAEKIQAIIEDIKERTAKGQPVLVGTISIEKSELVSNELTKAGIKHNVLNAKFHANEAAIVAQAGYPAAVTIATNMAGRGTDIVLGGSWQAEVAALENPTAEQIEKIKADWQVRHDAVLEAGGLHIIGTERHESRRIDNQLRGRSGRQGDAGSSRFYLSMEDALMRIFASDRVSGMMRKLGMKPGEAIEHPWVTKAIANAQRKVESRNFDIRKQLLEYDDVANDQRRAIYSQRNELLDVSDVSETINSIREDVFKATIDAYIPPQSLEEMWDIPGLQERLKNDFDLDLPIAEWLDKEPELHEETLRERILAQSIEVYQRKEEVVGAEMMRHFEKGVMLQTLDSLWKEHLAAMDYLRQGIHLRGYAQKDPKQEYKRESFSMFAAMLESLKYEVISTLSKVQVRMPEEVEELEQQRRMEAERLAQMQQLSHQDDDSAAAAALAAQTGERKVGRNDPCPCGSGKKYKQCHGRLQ
Sialic acid-binding Ig-like lectin 9 (Homo sapiens), sequence (Q9Y336 whole entry): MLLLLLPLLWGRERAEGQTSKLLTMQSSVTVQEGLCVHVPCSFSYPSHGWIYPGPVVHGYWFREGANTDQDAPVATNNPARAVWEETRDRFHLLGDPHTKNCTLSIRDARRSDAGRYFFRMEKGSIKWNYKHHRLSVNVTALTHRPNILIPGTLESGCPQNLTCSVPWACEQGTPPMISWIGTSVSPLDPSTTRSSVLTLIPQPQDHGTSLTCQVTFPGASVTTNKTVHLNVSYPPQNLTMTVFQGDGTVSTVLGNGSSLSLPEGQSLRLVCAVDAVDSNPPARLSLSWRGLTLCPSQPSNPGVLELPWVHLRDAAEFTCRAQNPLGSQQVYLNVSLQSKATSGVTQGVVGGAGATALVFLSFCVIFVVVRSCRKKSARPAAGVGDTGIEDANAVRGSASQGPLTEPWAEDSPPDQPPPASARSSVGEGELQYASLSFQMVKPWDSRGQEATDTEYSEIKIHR
Chromo domain-containing protein 1 (Saccharomyces cerevisiae (strain ATCC 204508 / S288c) (Baker's yeast)), sequence (P32657 whole entry, the tested form may be a part): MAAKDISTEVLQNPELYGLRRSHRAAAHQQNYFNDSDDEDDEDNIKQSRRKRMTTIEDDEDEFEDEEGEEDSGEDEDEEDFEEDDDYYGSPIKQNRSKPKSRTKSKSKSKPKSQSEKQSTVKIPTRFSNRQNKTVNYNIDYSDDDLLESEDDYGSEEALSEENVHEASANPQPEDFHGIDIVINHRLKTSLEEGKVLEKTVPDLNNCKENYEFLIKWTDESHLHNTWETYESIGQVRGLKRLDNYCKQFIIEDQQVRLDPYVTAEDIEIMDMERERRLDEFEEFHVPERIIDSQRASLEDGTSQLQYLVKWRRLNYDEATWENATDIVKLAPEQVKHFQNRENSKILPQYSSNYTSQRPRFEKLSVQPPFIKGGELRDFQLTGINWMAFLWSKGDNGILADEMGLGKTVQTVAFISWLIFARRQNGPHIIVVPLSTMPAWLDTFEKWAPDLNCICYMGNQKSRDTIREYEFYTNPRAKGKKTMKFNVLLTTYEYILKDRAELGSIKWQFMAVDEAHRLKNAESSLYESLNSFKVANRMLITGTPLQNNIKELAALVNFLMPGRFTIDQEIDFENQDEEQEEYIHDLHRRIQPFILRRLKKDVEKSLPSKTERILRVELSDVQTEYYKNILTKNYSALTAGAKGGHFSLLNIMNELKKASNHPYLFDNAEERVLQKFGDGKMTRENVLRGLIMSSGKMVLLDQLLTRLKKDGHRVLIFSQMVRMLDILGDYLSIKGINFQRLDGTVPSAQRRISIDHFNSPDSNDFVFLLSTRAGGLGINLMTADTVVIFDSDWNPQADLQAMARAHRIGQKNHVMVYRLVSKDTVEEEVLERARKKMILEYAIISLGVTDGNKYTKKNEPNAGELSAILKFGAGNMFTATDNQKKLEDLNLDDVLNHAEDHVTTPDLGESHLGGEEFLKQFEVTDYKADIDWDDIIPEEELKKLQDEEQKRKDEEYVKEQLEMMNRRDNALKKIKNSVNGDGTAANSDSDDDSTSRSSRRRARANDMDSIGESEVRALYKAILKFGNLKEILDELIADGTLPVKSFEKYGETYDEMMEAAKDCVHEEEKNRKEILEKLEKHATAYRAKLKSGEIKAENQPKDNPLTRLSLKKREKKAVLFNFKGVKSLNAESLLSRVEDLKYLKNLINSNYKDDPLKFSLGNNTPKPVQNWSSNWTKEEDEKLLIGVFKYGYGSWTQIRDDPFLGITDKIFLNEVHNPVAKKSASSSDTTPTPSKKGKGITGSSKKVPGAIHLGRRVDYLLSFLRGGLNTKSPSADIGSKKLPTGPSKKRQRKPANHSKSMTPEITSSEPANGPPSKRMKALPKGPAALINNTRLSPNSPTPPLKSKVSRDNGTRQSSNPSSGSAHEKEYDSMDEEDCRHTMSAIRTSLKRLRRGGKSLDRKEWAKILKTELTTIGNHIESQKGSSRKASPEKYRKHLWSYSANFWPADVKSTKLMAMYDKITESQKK

On to `Cc1noc(C)c1CN1CCN(Cc2nccn2C)C(C)C1` (stereo unspecified), for which the Percent Effect in test [1] is 0.213%; in [2], 10.1%; in test [3], -9.19%; in test [4], 2.86%; in test [5] it was -10.1%; in test [6], 5.7%. Also, the Percent Effect in test [7] was 5.65%; in [8], 18.5%; in test [9] it was -0.493%; in [10] it was 11.4%; in test [11], -5.78%.

In the case of `Cc1cc(C(=O)N2CCCCC2C)ccc1NCCCO` (stereo unspecified), the Percent Effect in test [1] was -2.03%; in test [2] it was -2.6%; in [3], 3.91%; in [4] it was 5.61%; in test [5] it was -3%; in test [6], 0.712%. The Percent Effect is 4.73% in test [7]; -4.27% in [8]; 3.88% in test [9]; 7.32% in test [10]; -0.238% in test [11].

With `CC(C)C(C)NC(=O)Nc1ccccc1CN1CCOCC1` (stereo unspecified), the Percent Effect is -7.45% in test [1]; 2.7% in test [2]; 0.895% in [3]; 4.22% in test [4]; 1.47% in test [5]; 2.23% in test [6]. In addition, the Percent Effect in test [7] is 2.66%; in [8] it was -10.3%; in test [9], 6.45%; in [10], 11.1%; in test [11], -3.52%.

Take `COc1ccc(CNC(=O)C2(C#N)CCCC2)cc1`: the Percent Effect is -1.97% in test [1]; 12.5% in test [2]; -13.3% in test [3]; -2.27% in [4]; 3.6% in [5]; -2.65% in test [6]. For the same molecule, the Percent Effect in test [7] is 15.1%; in test [8], -14.7%; in test [9], 4.21%; in test [10], 7.69%; in [11] it was 95.5%.

Consider `O=C(CCc1ccccc1)N1CCn2cc(CN3CCCC3)nc2C1`, for which the Percent Effect is 0.2% in [1]; 5.2% in test [2]; -2.41% in [3]; 2.78% in test [4]; -1.08% in test [5]; -3.23% in [6]. The Percent Effect was 11.8% in test [7]; 7.71% in test [8]; 12.7% in test [9]; 16.7% in test [10]; -2.74% in test [11].

As to `O=C(CCc1ccccc1)N1CCn2cc(Cn3cncn3)nc2C1`, the Percent Effect was -2.68% in test [1]; 0% in test [2]; 5.15% in test [3]; 7.21% in test [4]; -3.45% in test [5]; -3.23% in test [6]. Further, the Percent Effect in test [7] was 14.6%; in test [8], 22.4%; in test [9], 1.06%; in test [10], -1.28%; in [11] it was 1.43%.

`CN(C)C(=O)[C@@H]1C[C@@H]2CCN(Cc3nccs3)C[C@@H]2O1`: the Percent Effect in test [1] was -4.02%; in [2] it was 2.7%; in test [3] it was 4.31%; in test [4], -1.06%; in test [5], -3.62%; in [6], -3.5%. In addition, the Percent Effect was 21.8% in test [7]; -10.8% in test [8]; 4.32% in test [9]; 7.69% in [10]; 3.4% in [11].

As to `CCN(CC(=O)NC)C(=O)Cc1nc(-c2ccco2)oc1C`, the Percent Effect in test [1] is -8.15%; in [2], 5.33%; in [3] it was -6.53%; in [4], 3.51%; in test [5], 0.876%; in test [6], 5.73%. For the same molecule, the Percent Effect in test [7] was 16.9%; in test [8] it was 10.7%; in test [9] it was 8.2%; in test [10], 13.6%; in test [11] it was -5.99%.

Regarding `CN(CC(=O)N1CCC(C(O)c2ccccc2)CC1)c1cnccn1` (stereo unspecified), the Percent Effect was -0.515% in test [1]; 10.8% in [2]; -0.406% in test [3]; 9.65% in [4]; -0.279% in test [5]; -2.77% in test [6]. The Percent Effect in [7] was 8.62%; in test [8], 13.4%; in test [9] it was 5.94%; in test [10] it was 23.2%; in [11] it was -7.9%.

As for `Cn1cnc2c1C(COCc1cccnc1)N(Cc1ccccn1)CC2` (stereo unspecified), the Percent Effect in test [1] was -3.69%; in [2] it was 8%; in test [3], -12.6%; in test [4], 2.61%; in [5] it was 7.53%; in test [6], -51.8%. For the same molecule, the Percent Effect in test [7] was 5.47%; in test [8], 3.9%; in [9] it was 4.17%; in test [10], -55%; in test [11] it was -7.17%.

For the molecule `Cn1cc(C2COC3(CCN(C(=O)c4ccc(F)cc4)CC3)C2)cn1` (stereo unspecified), the Percent Effect was -3.35% in [1]; 8.11% in test [2]; 6.34% in test [3]; -3.51% in [4]; -2.25% in test [5]; 7.33% in test [6]. Further, the Percent Effect was 19.9% in [7]; -15% in test [8]; 2.16% in [9]; 17.9% in test [10]; 2.2% in [11].
